Assay outcomes from PubChem BioAssay.
DT40 TDP1 no CPT: qHTS for Inhibitors of human tyrosyl-DNA phosphodiesterase 1 (TDP1): qHTS in cells in absence of CPT. DT40 Tdp1-/- hTDP1 cells, no CPT, ATP luminescence, 48 h. Potency, µM (highest dose often 46.2 µM), for inactives: at the highest dose activity change, negative = growth inhibition, most hits filed as inhibitors. 420,000 compounds, 15% hits. AID 686978, 2013; note: potency is the fitted concentration of half-maximal effect; nearly all actives have a fitted effect of over 55% in size
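Compound effects on proliferation are scored in DT40 Tdp1-/-;hTDP1 cells in the absence of CPT. ATP levels (CellTiter-Glo luminescence) are recorded after a ≥48 hr, 37 °C incubation.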
ELG1 DNA repair: ELG1-dependent DNA repair inhibition; HEK293T ELG1-luciferase reporter, luminescence, 16 h; DNA damage induced by 5-fluorouridine; Potency, µM (titrated, usually from 46.1 µM), for inactives: top-dose activity change, negative = inhibition, usual class: inhibitors; 330,000 compounds, 2.3% hits; note: potency is the fitted concentration of half-maximal effect; nearly all actives have a fitted effect of over 55% in size
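In this reporter screen, reduction of luminescence relative to DMSO vehicle indicated activity. Compounds and 5-fluorouridine were added together to 2,000 cells per well, incubated for 16 hr at 37 °C, then developed with ONE-Glo.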
IL-1B inflam inh: inflammasome signaling inhibition, IL-1 beta readout; activity change, % at 57.5 µM; THP-1 LPS/ATP IL-1B secretion, AlphaLISA, 16 h; active compounds read low; 360,000 compounds, 4.7% hits; in the data active = activity change below about -50%; inconclusive = mostly about -30% to -49%
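THP-1 cells pretreated 1 hr with compounds (up to 57.5 uM final), then stimulated with LPS (250 ng/mL final) plus ATP (1.25 mM final); secreted IL-1B measured by AlphaLISA after 16 hr, decreased signal indicating inhibition.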
TDP1 cell CPT: growth inhibition of DT40 Tdp1-/-;hTDP1 cells with camptothecin (screen for TDP1 inhibitors); chicken DT40 Tdp1-/-;hTDP1 cells + 20 nM CPT, ATP luminescence, 48 h; 420,000 compounds, 12% hits; Potency, µM (doses to about 46.2 µM), for the others: at the highest dose activity change, negative = growth inhibition, usual class: inhibitors; note: potency is the fitted concentration of half-maximal effect; nearly all actives have a fitted effect of over 55% in size
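Chicken DT40 Tdp1-/- cells stably complemented with human TDP1 were seeded at 400 cells/well in medium containing 20 nM camptothecin, exposed to pin-transferred compounds, and grown at 37 °C for at least 48 hr. Viability was read as ATP luminescence.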
HT1080-NT tox: kills 2HG-producing HT-1080-NT fibrosarcoma cells; HT-1080-NT fibrosarcoma viability, CellTiter-Glo ATP luminescence, 48 h; Potency, µM (doses to about 46.1 µM), without a hit: top-dose activity, negative = less viability, most hits filed as cytotoxic; 360,000 compounds, 1.6% hits;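 note: NT is the 2HG producing partner of a matched IDH1 knockdown line; potency is the fitted concentration of half-maximal effect; 0% = DMSO-treated cells and -100% = media-only wells without cells; nearly all actives have a fitted effect of over 55% in size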
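HT-1080-NT; 750 cells/well; 5% FBS RPMI; 48 h compound, 37 degrees C; CellTiter-Glo luminescence; curve fitting and curve-class assignment.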
HT1080 IDH1KD tx: toxicity to HT-1080 IDH1 knockdown cells (counter line). Potency, µM (series often up to 46.1 µM), for inactives: at the highest dose activity, negative = toxicity, hits mostly cytotoxic. AID 686971. 360,000 compounds, 2% hits. HT-1080 IDH1 knockdown viability, ATP luminescence, 48 h;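 note: potency is the fitted concentration of half-maximal effect; 0% = DMSO wells and -100% = cell-free medium wells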
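Luminescent ATP read-out (CellTiter-Glo, 10 min at room temperature) after 48 h compound exposure at 37 °C gave viability of IDH1-knockdown HT-1080 cells. Activity was normalised to DMSO and cell-free wells, then fitted as concentration-response curves.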
* marks the source's active call; other numbers are inactive results; ? = inconclusive; . = no result shown; ! = not confirmed by another sample; [ ] = another dose, or the depositor's remark. A selection: hits, their analogues and other compounds. The true share with any hit is near 19%. Unless noted, calls come from the whole dose curve; as a rule, active = well fitted curve in the direction sought with a large enough effect; inconclusive = small, poorly fitted or top-dose-only effect, or another doubt; inactive = no such curve, though single readings can be large; an effect the other way counts as inactive or inconclusive. Unless noted, % is set by controls: 0 for no effect and ±100 for the full control effect.

SMILES | DT40 TDP1 no CPT | ELG1 DNA repair | IL-1B inflam inh | TDP1 cell CPT | HT1080-NT tox | HT1080 IDH1KD tx
Cc1nc(N)sc1C(=O)Nc1ccccc1 | ? | ? | 7 | ? | -23% | -2%[9.24 µM]
O=[N+]([O-])c1ccc2nc(-c3ccccc3)n(OCc3ccc(Cl)cc3)c2c1 | 9.2µM* | 22% | 4 | 15µM* | -24% | -17%
COc1ccccc1Nc1ccc(NS(=O)(=O)c2ccc(C(C)=O)cc2)cc1 | 16µM* | -2% | -16 | -19% | 0% | -2%
COc1ccc(N(C)S(=O)(=O)c2cccc(C(=O)NC3CCCCCC3)c2)cc1 | ? | ? | -55* | -29% | -14% | ?
O=C(O)CSc1cn(Cc2ccccc2)c2ccccc12 | -1% | 16% | 12 | 1% | 7% | 1%
Cc1ccc(-c2cc3nc(-c4ccccc4)cc(N4CCOCC4)n3n2)cc1 | ? | ? | -14 | -29% | -4% | -4%
CCOC(=O)[C@H]1[C@H]2COc3ccc(Br)cc3[C@@H]2N2C(=O)CN(Cc3ccc(Cl)cc3)C(=O)[C@@]12C | ? | -22% | -11 | 18µM* | -26% | -22%
O=C(N1CCOCC1)N1CCN(CC(O)COc2ccc3ccccc3c2)CC1 (stereo not given) | -29% | -10% | -8 | 1% | -8% | -2%
CCCCn1c(C)csc1=Nc1cccnc1 | ? | 2% | -14 | ? | 6% | 0%
CCOC(=O)C1CCN(C(=O)CSc2c3c(nc4ccccc24)CCC3)CC1 | ? | -11% | -130* | ? | -12% | -14%
O=C(NCCCN1CCOCC1)c1cc2nc(-c3ccco3)cc(C(F)(F)F)n2n1 | 0% | -18% | -5 | 9% | -7% | -14%
C=CCn1cnc2c(oc3ccccc32)c1=O | -2% | ? | 8 | 3% | 10% | 12%
COc1ccc(/C=N/n2c(-c3ccc(C)cc3)n[nH]c2=S)cc1OC | ? | -14% | -51* | ? | 17% | 0%
CC1(C)CC(C(CC(=O)Nc2nccs2)c2ccccc2)CCO1 (stereo not given) | 18µM* | ? | 30 | ? | 5% | 2%
O=C(CN1CCC(n2nnc3cc(C(F)(F)F)ccc32)CC1)Nc1ccc2c(c1)CCC2 | 21µM* | ? | -50* | ? | -14% | -13%
CC(=O)N1CCN(c2nc(CC(C)C)c3c(c2C#N)CCC3)CC1 | ? | -1% | -9 | -28% | -5% | -3%
CCOC(=O)CN(C(=O)CSc1nnc(-c2cccc(OC)c2)o1)c1ccc(F)cc1 | 16µM* | 0% | 39 | ? | -20% | -9%
Cc1cccc(C(=O)Nc2ccc(OCc3cc(=O)n4c5c(sc4n3)CCCC5)cc2)c1 | 15% | . | . | -3% | . | .
O=C(Nc1ccccc1O)c1c(O)c2c([nH]c1=O)CCCC2 | ? | ? | -68* | ? | ? | ?
CC1=CC(C)C2(COC(=O)Nc3ccccc3)COC(C)C1C2C (stereo not given) | ? | -3% | 0 | 2% | 1% | -3%
CCCn1c(SCc2nc3sc(C)c(C)c3c(=O)[nH]2)nc2ccccc2c1=O | 15µM* | -13% | -8 | ? | 2% | 6%
COc1ccc(-c2csc(C(NC(C)=O)c3ccccc3)n2)cn1 (stereo not given) | 6% | . | -1 | 10% | 7% | 0%
CC1CC(Nc2ccccc2)c2ccccc2N1C(=O)c1cccnc1 (stereo not given) | 4.6µM* | 16µM* | 0 | 9.2µM* | ? | ?
CCCN(CCC)c1nc(Cl)nc(NCCN2CCOCC2)n1 | ? | 23µM* | 25 | ? | -3% | -4%
COc1ccc(C(=O)C2CCCN(C(=O)c3csc(SC)n3)C2)cc1F (stereo not given) | ? | . | 3 | ? | 8% | 13%
SMILES | DT40 TDP1 no CPT | ELG1 DNA repair | IL-1B inflam inh | TDP1 cell CPT | HT1080-NT tox | HT1080 IDH1KD tx
CCc1nn(CC(=O)NCCC2=CCCCC2)c(=O)c2cc3cc(F)ccc3n12 | 0% | -5% | 20 | -6% | 6% | 12%
CC(=O)N1CCOc2ccc(S(=O)(=O)N3CCC(C(=O)NCc4ccc(F)cc4)CC3)cc21 | 4% | 3% | -18 | 3% | -1% | -5%
CC1CC(C)CN(C(=O)CCCn2c(=O)c3cccn3c3cccnc32)C1 (stereo not given) | 1% | 8% | -23 | -20% | -9% | -3%
COCCn1c(=O)c(-c2cccs2)nc2cnc(Oc3ccc(OC)cc3)nc21 | 26µM* | . | . | ? | . | .
CC(=O)NCCNc1nc(-c2ccccc2C)nc2ccccc12 | -24% | . | . | -26% | . | .
CCN(CC)CCCNC(=O)c1ccc2c(c1)sc1nc(-c3ccc(C)cc3)cn12 | 2.3µM* | . | . | 2.3µM* | . | .
Cc1cc2ncn(S(=O)(=O)c3ccc(S(=O)(=O)N4CCCCCC4)cc3)c2cc1C | 21µM* | . | 25 | 16µM* | 6% | ?
CCOC(=O)C1=C(CSc2nc(CC)c(C)cc2C#N)OC(N)=C(C#N)C1c1ccccc1 (stereo not given) | 23µM* | 5% | 10 | 3.3µM* | -2% | 0%
CCc1ccc(NC(=O)c2ccc3c(O)c(S(=O)(=O)c4ccc(Cl)cc4)c(=O)[nH]c3c2)cc1 | 14% | . | . | -1% | . | .
CCOC(=O)c1c(NC(=O)COC(=O)CNC(=O)c2ccc(Cl)cc2Cl)sc(C(=O)N(C)C)c1C | -5% | 2% | 16 | 15% | -10% | -17%
CCOc1ccc(CC(=O)NC2CC(=O)N(c3ccc(C)c(C)c3)C2)cc1 (stereo not given) | ? | . | . | -26% | . | .
N#CC(C#N)=C(Nc1ccc(F)cc1)SCc1cccc(Br)c1 | 2.3µM* | ? | -96* | 2.9µM* | 9.2µM* | 18µM*
Cc1cc(C)cc(NC(=O)c2cccc(NC(=O)c3ccco3)c2)c1 | 29µM* | . | 3 | ? | 6% | 0%
Cc1ccc(NC(=O)CN2CCC(NC(=O)C3CCCCC3)CC2)c(Br)c1 | 21µM* | ? | -5 | ? | -3% | 9%
Cc1cc(C)c2c(=O)cc(C(=O)Nc3sc4c(c3C(=O)NCC3CCCO3)CCCC4)oc2c1 (stereo not given) | -1% | . | . | -1% | . | .
